# According to ChEMBL document CHEMBL5606460, “ASAP - DENV-2 NS2B-NS3 protease fluorescence single point” (2024):
# Out of some 2,000 compounds screened, about 110 (5.5%) showed an effect of 50% or more. The sample as a whole holds a higher share of strong results than the screen did.
# Target: Genome polyprotein (dengue virus type 2) (UniProt P29990)
# [1] = Thailand/16681/1984, Concentration 25.0 uM, Number of replicates 1.0
smiles,measurement,setting,value
NS(=O)(=O)c1cccc(CN2CC[C@H](c3c[nH]c4ccccc34)C2)c1,inhibition,"Thailand/16681/1984, Concentration 49.5 uM, Number of replicates 2.0, Standard deviation 1.1633260593891446 %",-1.78%
same,inhibition,"Thailand/16681/1984, Concentration 99.01 uM, Number of replicates 2.0, Standard deviation 1.588607527736017 %",0.04%
same,inhibition,"Thailand/16681/1984, Concentration 198.0 uM, Number of replicates 2.0, Standard deviation 1.7864683947344713 %",2.15%
Cc1cc(CO)c2cccc(Cc3ccccc3C(=O)Nc3nonc3C(N)=O)c2n1,inhibition,"Thailand/16681/1984, Concentration 49.95 uM, Number of replicates 2.0, Standard deviation 0.20481615067396447 %",9.42%
same,inhibition,"Thailand/16681/1984, Concentration 99.9 uM, Number of replicates 2.0, Standard deviation 0.252245853764608 %",28.4%
Cc1cc(CO)c2cccc(Cc3ccccc3C(=O)Nc3cccc(C(N)=O)c3)c2n1,inhibition,"Thailand/16681/1984, Concentration 49.95 uM, Number of replicates 2.0, Standard deviation 0.1803817681308647 %",4.23%
same,inhibition,"Thailand/16681/1984, Concentration 99.9 uM, Number of replicates 2.0, Standard deviation 0.18828716821235608 %",9.06%
Cc1cc(CO)c2cccc(Cc3cccc(C(=O)Nc4nonc4C(N)=O)c3)c2n1,inhibition,"Thailand/16681/1984, Concentration 49.95 uM, Number of replicates 2.0, Standard deviation 1.9942580477177279 %",23.4%
same,inhibition,"Thailand/16681/1984, Concentration 99.9 uM, Number of replicates 2.0, Standard deviation 1.5142007227316114 %",73%
Cc1cc(CO)c2cccc(Cc3ccccc3NC(=O)Cc3cccc(CN)c3)c2n1,inhibition,"Thailand/16681/1984, Concentration 49.95 uM, Number of replicates 2.0, Standard deviation 1.4858035354408357 %",-0.82%
same,inhibition,"Thailand/16681/1984, Concentration 99.9 uM, Number of replicates 2.0, Standard deviation 1.2081673980721888 %",5.26%
Cc1cc(CO)c2cccc(Nc3nonc3C(N)=O)c2n1,inhibition,"Thailand/16681/1984, Concentration 49.95 uM, Number of replicates 2.0, Standard deviation 1.5271718368293243 %",11%
same,inhibition,"Thailand/16681/1984, Concentration 99.9 uM, Number of replicates 2.0, Standard deviation 3.697399383401008 %",23.8%
Cc1cc(CO)c2cccc(Cc3cccc(C(=O)Nc4cccc(C(N)=O)c4)c3)c2n1,inhibition,"Thailand/16681/1984, Concentration 49.95 uM, Number of replicates 2.0, Standard deviation 0.8487279472032775 %",0.063%
same,inhibition,"Thailand/16681/1984, Concentration 99.9 uM, Number of replicates 2.0, Standard deviation 0.25943340872226184 %",4.4%
Cc1cc(CO)c2cccc(CC(=O)Nc3cccc(C(N)=O)c3)c2n1,inhibition,"Thailand/16681/1984, Concentration 49.95 uM, Number of replicates 2.0, Standard deviation 0.3351031861891448 %",71.5%
same,inhibition,"Thailand/16681/1984, Concentration 99.9 uM, Number of replicates 2.0, Standard deviation 0.3101738310571331 %",94.2%
Cc1cc(CO)c2cccc(Cc3cccc(C(=O)Nc4cc(O)[nH]n4)c3)c2n1,inhibition,"Thailand/16681/1984, Concentration 49.95 uM, Number of replicates 2.0, Standard deviation 1.1139101860624252 %",16.1%
same,inhibition,"Thailand/16681/1984, Concentration 99.9 uM, Number of replicates 2.0, Standard deviation 0.5605490390974336 %",35%
Cc1cc(CO)c2cccc(CC(=O)Nc3nonc3C(N)=O)c2n1,inhibition,"Thailand/16681/1984, Concentration 49.95 uM, Number of replicates 2.0, Standard deviation 0.10454576349345478 %",97.1%
same,inhibition,"Thailand/16681/1984, Concentration 99.9 uM, Number of replicates 2.0, Standard deviation 0.006921524049853062 %",99%
O=Cc1ccc(N2CCC(C(=O)NCc3ccc(C(F)(F)F)nc3)CC2)cc1,inhibition,[1],14.9%
CC(C)(CO)NC(=O)c1cc(Cl)cc(OCc2ccccn2)c1,inhibition,"Thailand/16681/1984, Concentration 49.5 uM, Number of replicates 2.0, Standard deviation 3.9117339361958243 %",-3.57%
same,inhibition,"Thailand/16681/1984, Concentration 99.01 uM, Number of replicates 2.0, Standard deviation 3.9139588683287148 %",-3.56%
same,inhibition,"Thailand/16681/1984, Concentration 198.0 uM, Number of replicates 2.0, Standard deviation 3.978479645326132 %",-2.33%
O=Cc1ccc(N2CCC(C(=O)N3CCS[C@H]3c3ccc([N+](=O)[O-])cc3)CC2)cc1,inhibition,[1],10.8%
CNC(=O)c1cc(Cl)ccc1NS(=O)(=O)c1ccc(Cn2cncn2)cc1,inhibition,"Thailand/16681/1984, Concentration 49.5 uM, Number of replicates 2.0, Standard deviation 0.7766096317793165 %",-1.89%
same,inhibition,"Thailand/16681/1984, Concentration 99.01 uM, Number of replicates 2.0, Standard deviation 1.2995063622910579 %",-0.333%
same,inhibition,"Thailand/16681/1984, Concentration 198.0 uM, Number of replicates 2.0, Standard deviation 1.6197418261994996 %",2.7%
CS(=O)(=O)N1CCC(NC(=O)C2CCN(c3ccc(C=O)cc3)CC2)CC1,inhibition,[1],12%
O=Cc1ccc(N2CCC(C(=O)Nc3ncnc(Cl)c3Cl)CC2)cc1,inhibition,[1],10.5%
C=CCN(Cc1cccc(OC)c1)C(=O)C1CCN(c2ccc(C=O)cc2)CC1,inhibition,[1],13.3%
Cc1ccc(NC(=O)C2CCN(c3ccc(C=O)cc3)CC2)cc1I,inhibition,[1],9.87%
Cc1cc(CO)c2cccc(Cc3ccccc3NC(=O)Cc3nnc(C)[nH]3)c2n1,inhibition,"Thailand/16681/1984, Concentration 49.95 uM, Number of replicates 2.0, Standard deviation 1.0489246346930539 %",2.09%
same,inhibition,"Thailand/16681/1984, Concentration 99.9 uM, Number of replicates 2.0, Standard deviation 0.8121374020252716 %",10.7%
O=Cc1ccc(N2CCC(C(=O)NCc3ccc(-c4ccccn4)cc3)CC2)cc1,inhibition,[1],6.55%
CC(=O)N[C@@H](CCCCN)C(=O)Nc1ccccc1Cc1cccc2c(CO)cc(C)nc12,inhibition,"Thailand/16681/1984, Concentration 49.95 uM, Number of replicates 2.0, Standard deviation 0.842601818478522 %",-5.54%
same,inhibition,"Thailand/16681/1984, Concentration 99.9 uM, Number of replicates 2.0, Standard deviation 0.16339684106206548 %",1.8%
CC(=O)N[C@@H](Cc1ccc(CN)cc1)C(=O)Nc1cccc2c(CO)cc(C)nc12,inhibition,"Thailand/16681/1984, Concentration 49.95 uM, Number of replicates 2.0, Standard deviation 0.08390662036506401 %",24.9%
same,inhibition,"Thailand/16681/1984, Concentration 99.9 uM, Number of replicates 2.0, Standard deviation 0.3339864632910001 %",96.3%
CC(=O)N[C@@H](Cc1ccc(O)cc1)C(=O)Nc1cccc2c(CO)cc(C)nc12,inhibition,"Thailand/16681/1984, Concentration 49.95 uM, Number of replicates 2.0, Standard deviation 2.4752459751189644 %",-9.17%
same,inhibition,"Thailand/16681/1984, Concentration 99.9 uM, Number of replicates 2.0, Standard deviation 3.123465853915667 %",-9.54%
